RE007 growth inh: less growth of the S. pombe RE007 Vpr strain. hit rate 0.21% among 360,000. S. pombe RE007 Vpr strain, BacTiter-Glo ATP luminescence, 24 h. Potency, µM (highest dose often 92.2 µM), actives largely listed as inhibitors; active = well fitted falling curve with a large enough effect; inconclusive = small, poorly fitted or top-dose-only effect; inactive = no such curve, though single readings can be large or run the other way; also: nearly all actives have a fitted effect of over 50% in size
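Fission yeast RE007 carrying one integrated HIV-1 vpr copy, seeded at OD 0.01 in PMG+AL medium with 23 nL pinned compound. Grown 24 h at 30 degrees; viability read by BacTiter-Glo luminescence after 5 min.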
Tb PYK inh: inhibitors of Trypanosoma brucei pyruvate kinase; Potency, µM (highest dose often 76.8 µM), most hits filed as inhibitors; AID 624173; Q57TT1; TbPYK enzyme, Kinase-Glo Plus ATP luminescence, 45 min; hit rate 0.12% among 410,000; also: nearly all actives have a fitted effect of over 50% in size
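Glycolytic pyruvate kinase of T. brucei was incubated with substrate, test compound and 130 uM ADP for 45 minutes at room temperature. Luminescent Kinase-Glo Plus signal was measured after 10 minutes.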
LmPK inh: LmPK (Leishmania mexicana) enzyme inhibition; purified LmPK, Kinase-Glo ATP luminescence, 1 h; Potency, µM (top dose mostly 57.5 µM), most hits filed as inhibitors; hit rate 0.37% among 290,000
Target sequence (Q27686 whole entry, looked up): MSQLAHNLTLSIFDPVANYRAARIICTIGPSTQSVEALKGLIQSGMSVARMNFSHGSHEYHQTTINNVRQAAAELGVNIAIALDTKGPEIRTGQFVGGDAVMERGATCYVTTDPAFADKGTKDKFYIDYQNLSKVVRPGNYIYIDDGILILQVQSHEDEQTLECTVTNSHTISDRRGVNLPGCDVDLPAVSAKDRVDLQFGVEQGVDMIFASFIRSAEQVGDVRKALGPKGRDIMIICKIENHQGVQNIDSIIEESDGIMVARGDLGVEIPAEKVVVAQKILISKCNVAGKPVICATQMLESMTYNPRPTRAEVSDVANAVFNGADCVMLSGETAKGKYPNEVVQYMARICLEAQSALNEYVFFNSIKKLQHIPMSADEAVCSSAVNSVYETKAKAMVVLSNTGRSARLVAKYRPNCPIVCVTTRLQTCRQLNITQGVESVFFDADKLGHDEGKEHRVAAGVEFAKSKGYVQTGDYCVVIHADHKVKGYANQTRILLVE
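In 50 mM imidazole pH 7.2 with 7 mM MgCl2, LmPK (0.1 nM) turned over PEP (0.5 mM) and ADP (0.1 mM) for 1 h at room temperature. Luciferase read-out of ATP.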
NS1 inh: influenza NS1 inhibition. Potency, µM (highest dose often 46.1 µM). hit rate 0.4% among 270,000; calls by dose curve; also: actives are rising curves; nearly all actives have a fitted effect of over 50% in size
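In this qHTS, NS1 from influenza A is expressed in budding yeast, where it slows growth. Cells are switched from glucose to 2% galactose medium (pH 6.0, -URA), treated with compound, and growth recovery is read at OD600.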
NS1 inh valid: validation of influenza NS1 protein function inhibitors; shares compounds with NS1 inh; influenza NS1 function cell assay, 15-point titration; activity change, negative = inhibition, % at 32.9 µM; 1,400 tested, under 10 active; calls by dose curve
Flu PR8 replic: influenza virus titer reduction, NS1 project; shares compounds with NS1 inh; MDCK infected influenza A/PR/8/34, virus titer TCID50; active compounds read low; virus titer (log TCID50), log10 TCID50 at 5 µM; hit rate 30% among 95; call rule not given here
Each line names hits and unclear results; the compound was inactive in the other large screens (follow-up assays come after a bar, where shown). Shown are actives, neighbours in structure and some others; about 0.77% of the full set was active somewhere. Unless noted, calls follow the shape of the dose curve; as a rule, active = well fitted curve in the direction sought with a large enough effect; inconclusive = small, poorly fitted or top-dose-only effect, or another doubt; inactive = no such curve, though single readings can be large; an effect the other way counts as inactive or inconclusive.

COC(=O)Cc1[nH]nc2c1C(c1ccc(O)c(OC)c1)C(C#N)=C(N)O2 (stereo unspecified)	NS1 inh 10µM | NS1 inh valid inconclusive
Cc1onc(-c2ccccc2Cl)c1C(=O)N(Cc1nc(-c2ccccc2)no1)C1CCCCC1	NS1 inh 10µM | NS1 inh valid inactive
COc1ccccc1-n1cc(C(=O)NCC(=O)NCc2ccc(F)cc2)c2ccccc2c1=O	none (no result: NS1 inh)
Cc1ccc(S(=O)(=O)Nc2ccccc2C(=O)OC(C)C(=O)Nc2ccc3ccccc3c2)cc1[N+](=O)[O-] (stereo unspecified)	NS1 inh 4.47µM | NS1 inh valid inactive
COCCn1c(=NC(=O)c2cc(-c3cccs3)nc3ccccc23)sc2cc(S(N)(=O)=O)ccc21	NS1 inh 11µM | NS1 inh valid inactive
COC(=O)c1ccccc1S(=O)(=O)N1CCc2nc(-c3ccccc3)c3c(c2C1)CO[C@@H](C)C3	none (no result: RE007 growth inh, Tb PYK inh, NS1 inh)
CCCC(C)C(=O)Nc1nc(C)c(-c2csc(Nc3ccc(Cl)cc3)n2)s1 (stereo unspecified)	NS1 inh 4.47µM | NS1 inh valid inactive
CCc1cc2c(=O)n(Cc3ccco3)c(SCC(=O)NCC3CCCO3)nc2s1 (stereo unspecified)	none
Cc1ccc2cc(C3C(C#N)=C(N)Oc4c3ccc3cccnc43)c(=O)[nH]c2c1 (stereo unspecified)	NS1 inh 2.82µM | NS1 inh valid inactive
Cc1ccc(/C=N/N2CCN(c3ccccn3)CC2)cc1	none (no result: NS1 inh)
CSCC[C@H](NC(=O)[C@H](Cc1ccccc1)n1c(=O)[nH]c2ccccc2c1=O)C(=O)N1CCC[C@@H]1C(=O)O	none
CC(=O)N1CCC2(CC1)CCN(c1ccc(-c3ccccc3)cc1)CC2	none (no result: RE007 growth inh, LmPK inh, NS1 inh)
Cn1c(=O)c2c(n(Cc3ccccc3)c1=O)NC(=O)C2CC(=O)NCc1cccc(Cl)c1 (stereo unspecified)	NS1 inh 14.1µM | NS1 inh valid inactive
Cc1ccc(NC(=O)C2CCCN(S(=O)(=O)c3ccc4[nH]c(=O)ccc4c3)C2)c(C)c1 (stereo unspecified)	none
N#CCC(=O)N/N=C/c1ccc(N2N=C(c3ccccc3)CC2c2ccccc2)cc1 (stereo unspecified)	NS1 inh 1.12µM | NS1 inh valid inactive
Cc1ccc(S(=O)(=O)c2nnn3c2nc(N2CCC(C)CC2)c2cc(Cl)ccc23)cc1C	none (no result: RE007 growth inh, LmPK inh, NS1 inh)
CCC(CC)C(=O)NCc1ccc2c(c1)cc(C)n2C	NS1 inh inconclusive
COc1cccc(C2CC(c3ccc(Cl)cc3)Nc3nc(N)nn32)c1 (stereo unspecified)	NS1 inh 7.1µM | NS1 inh valid inactive
Cc1ccc(S(=O)(=O)NCC(=O)N(c2ccccc2)C(C(=O)NCc2ccccc2)c2ccco2)cc1 (stereo unspecified)	none
O=C(CSc1ccc(Cl)cc1)NC1=NN(c2ccccc2)C(=O)C1	NS1 inh 11.2µM | NS1 inh valid inactive
COc1ccc(C(=O)N2CCN=C2SCc2cccnc2)c(OC)c1	none
CCc1cc2c(=O)n(Cc3ccco3)c(SCC(=O)N3CCCc4ccccc43)nc2s1	NS1 inh 7.1µM | NS1 inh valid inactive
CC(C)c1ccccc1-n1c(SCC(=O)N2CCc3ccccc3C2)nc2ccccc2c1=O	NS1 inh 22.4µM | NS1 inh valid inactive
CC(C1CC1)N(C(=O)NC1CCS(=O)(=O)C1)c1ccccc1 (stereo unspecified)	NS1 inh inconclusive | NS1 inh valid inactive
Nc1ccc(N(CCO)CCO)cc1	none
CCOC(=O)N1CCN(C(=O)CCC(=O)N2CCOc3ccc(C)cc32)CC1	NS1 inh 5.6µM | NS1 inh valid inactive
S=c1[nH]c2cc(Cl)c3cccnc3c2o1	Tb PYK inh inconclusive, NS1 inh 4µM | NS1 inh valid inactive
C[C@H]1Cc2c(COc3ccccc3)nc3c(c2CO1)CN(S(=O)(=O)c1ccc2c(c1)OCCN2C)CC3	none (no result: RE007 growth inh, Tb PYK inh, NS1 inh)
CCCc1cc(=O)oc2cc(OCC(=O)N3CCC(C(=O)O)(c4ccccc4)CC3)ccc12	NS1 inh 11µM | NS1 inh valid inconclusive
Cn1cccc1/C=N/N1CCN(c2ccccn2)CC1	NS1 inh inconclusive | NS1 inh valid inactive
Cc1ccccc1NC(=O)c1ccc(F)c(S(=O)(=O)NC2CCCC2)c1	none (no result: RE007 growth inh, LmPK inh, NS1 inh)
COc1ccc(Nc2ncnc3c2cnn3-c2ccc(C)cc2)cc1Cl	none (no result: RE007 growth inh, LmPK inh, NS1 inh)
O=C(NN=C1CCCCCC1)c1cn(-c2ccccc2)nc1-c1ccccc1	NS1 inh 14µM | NS1 inh valid inactive
COC(=O)c1ccc([C@H]2Nc3ccc(S(=O)(=O)Nc4ccc(F)cc4)cc3[C@H]3C=CC[C@H]32)cc1	none (no result: RE007 growth inh, LmPK inh, NS1 inh)
CC(C)(C)C(=O)NC(=S)NNC(=O)c1ccc(-c2ccccc2)cc1	none
COc1ccc(C2C(C(=O)c3sc(C)nc3C)=C(O)C(=O)N2CCCn2ccnc2)cc1OC (stereo unspecified)	NS1 inh 1.8µM | NS1 inh valid inactive
O=c1/c(=C/c2ccccn2)sc2nc3ccccc3n12	LmPK inh inconclusive
O=C(O)[C@H](Cc1cc(I)c(O)c(I)c1)C1CCCCC1	none (no result: RE007 growth inh, Tb PYK inh, LmPK inh)
Cc1cc(O)c(C(=O)/C=C/c2cccc([N+](=O)[O-])c2)c(=O)o1	LmPK inh inconclusive
COC(=O)CCCC(=O)N1CCCC(C(=O)c2ccc(OC)cc2C)C1 (stereo unspecified)	NS1 inh inconclusive | NS1 inh valid inactive
COc1ccc(C(=O)Nc2c(N)nc(SCC(=O)Nc3ccc(NC(C)=O)cc3)[nH]c2=O)cc1OC	NS1 inh 22.4µM | NS1 inh valid inactive
COc1ccc(NS(=O)(=O)c2cccc(N/C(=N\S(=O)(=O)c3ccccc3)c3ccc(F)cc3)c2)cc1	NS1 inh 11µM | NS1 inh valid inactive
CCc1ccc(N2C(=O)NC(=O)/C(=C\C=C\c3ccco3)C2=O)cc1	NS1 inh 11.2µM | NS1 inh valid inactive
Cc1ccc(C)c(NC(=S)N2CCN(c3ccccn3)CC2)c1	none
Cc1c(N/N=C(\C#N)C(=O)c2ccc(Cl)cc2)c(=O)n(-c2ccccc2)n1C	NS1 inh inconclusive | NS1 inh valid inconclusive
Cc1nc2ccc(-c3nc4ccccc4[nH]3)cc2[nH]1	NS1 inh inconclusive | NS1 inh valid inactive
Cc1ccc(Nc2nc(C(N)=O)c(NC(=O)c3ccccc3Br)s2)cc1	none (no result: RE007 growth inh, LmPK inh, NS1 inh)
Cc1ccccc1N=C1SC(CC(=O)Nc2ccc3ccccc3c2)C(=O)N1Cc1ccccn1 (stereo unspecified)	NS1 inh 14µM | NS1 inh valid inactive
COc1ccc([C@H]2[C@H](C(=O)C(C)(C)C)N3N=Cc4ccccc4C3[C@]23N=C(c2ccccc2)OC3=O)cc1OC (stereo partly specified)	none
O=C(C[n+]1cc2ccccc2c2ccccc21)c1ccccc1	NS1 inh inconclusive | NS1 inh valid inactive
O=C(Cn1c(CO)nc2ccccc21)NCCc1ccc(F)cc1	none (no result: NS1 inh)

Source: PubChem
